An excerpt weighted towards active compounds, which were near 19% of everything screened.
DT40 TDP1 CPT = growth inhibition of DT40 Tdp1-/-;hTDP1 cells with camptothecin (screen for TDP1 inhibitors); chicken DT40 Tdp1-/-;hTDP1 cells + 20 nM CPT, ATP luminescence, 48 h; Potency, µM (highest dose often 46.2 µM), most hits filed as inhibitors; 420,000 compounds, 12% hits; further: nearly all actives have a fitted effect of over 55% in size
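Cell growth measured by CellTiter-Glo luminescence after a minimum 48 h, 37 C compound exposure with 20 nM CPT in Tdp1-knockout DT40 cells stably expressing hTDP1, seeded 400/well; qHTS titration format.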
TGFb SMAD3 inh = TGF-b pathway inhibition; HepG2 CAGA-GFP TGF-b/SMAD3 reporter, GFP fluorescence, 18 h; TGF-beta stimulated, 500 pg/mL final; AID 588855; 410,000 compounds, 1.2% hits; Potency, µM (top dose mostly 46.1 µM), hits mostly inhibitors; further: nearly all actives have a fitted effect of over 65% in size
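First, reporter cells (HEPG2 CAGA-GFP) rested 2 h at 37 degrees C. Next, compounds were pinned in and TGF-beta added to 500 pg/mL final. After 18 h, GFP was imaged per cell and summed per well.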
ASM inhibitor = inhibitors of human secretory acid sphingomyelinase | placental ASM, HMU-PC fluorogenic substrate, 60 min | P17405 | Potency, µM (highest dose often 57.5 µM), actives largely listed as inhibitors | AID 504937 | 340,000 compounds, 0.006% hits
Target sequence (P17405 47-631 limits assumed): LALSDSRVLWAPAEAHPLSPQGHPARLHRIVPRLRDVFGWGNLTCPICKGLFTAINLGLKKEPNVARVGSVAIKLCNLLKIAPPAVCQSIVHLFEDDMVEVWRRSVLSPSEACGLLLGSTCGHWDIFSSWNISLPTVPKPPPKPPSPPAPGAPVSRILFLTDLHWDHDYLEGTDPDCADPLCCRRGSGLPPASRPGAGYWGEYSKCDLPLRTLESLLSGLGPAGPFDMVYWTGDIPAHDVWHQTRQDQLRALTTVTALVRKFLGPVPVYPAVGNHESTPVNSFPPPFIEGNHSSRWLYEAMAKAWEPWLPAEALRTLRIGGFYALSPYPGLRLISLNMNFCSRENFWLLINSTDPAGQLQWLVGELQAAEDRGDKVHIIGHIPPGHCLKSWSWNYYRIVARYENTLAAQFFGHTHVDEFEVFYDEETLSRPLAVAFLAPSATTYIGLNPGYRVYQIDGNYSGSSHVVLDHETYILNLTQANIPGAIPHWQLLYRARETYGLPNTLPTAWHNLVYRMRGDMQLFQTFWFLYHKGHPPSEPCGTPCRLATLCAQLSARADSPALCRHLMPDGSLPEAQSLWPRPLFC
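HMU-PC0 cleavage (9 uM final) by human placental ASM, 60 min at 37 °C following 10 min compound exposure at RT; stopped at pH 10, fluorescence Ex 386/Em 447 nm.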
HepG2 tox = kills HepG2 cells in TGF-b inhibitor counter-screen; 410,000 compounds, 0.76% hits; Potency, µM (highest dose often 46.1 µM), most hits filed as cytotoxic; HepG2 CAGA-GFP viability, ATP luminescence, 18 h
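HepG2 CAGA-GFP cells (1000/well, DMEM with 1% FBS) received compound, then TGF-beta at 500 pg/mL final, and were incubated 18 hours at 37 degrees C. Viability was read by CellTiter-Glo luminescence. Media-only wells were set as complete cell-killing and DMSO as no toxicity.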
TDP1 cell noCPT = qHTS for Inhibitors of human tyrosyl-DNA phosphodiesterase 1 (TDP1): qHTS in cells in absence of CPT; DT40 Tdp1-/- hTDP1 cells, no CPT, ATP luminescence, 48 h; Potency, µM (doses to about 46.2 µM), usual class: inhibitors; 420,000 compounds, 15% hits; AID 686978, 2013; further: nearly all actives have a fitted effect of over 55% in size
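Readout: luminescence from CellTiter-Glo after 30 min in the dark at RT. Cells: DT40 Tdp1-/- with stable hTDP1, 400/well. Exposure: compounds alone, ≥48 hr, 37 °C.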
IL1B secr inh = inflammasome signaling inhibition, IL-1 beta readout. 360,000 compounds, 4.7% hits. THP-1 LPS/ATP IL-1B secretion, AlphaLISA, 16 h; hits give low values. activity change, % at 57.5 µM; in the data active means activity change below about -50%; inconclusive means mostly about -30% to -49%
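THP-1 cells pretreated 1 hr with compounds (up to 57.5 uM final), then stimulated with LPS (250 ng/mL final) plus ATP (1.25 mM final); secreted IL-1B measured by AlphaLISA after 16 hr, decreased signal indicating inhibition.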
Each line names hits and unclear results; the compound was inactive in the other large screens. Unless noted, the call rests on the fitted dose curve; in most records, active means well fitted curve in the direction sought with a large enough effect; inconclusive means small, poorly fitted or top-dose-only effect, or another doubt; inactive means no such curve, though single readings can be large; an effect the other way counts as inactive or inconclusive.

CCCOc1c(Br)cc(C(N)=O)cc1OCC	DT40 TDP1 CPT 23µM, TDP1 cell noCPT inconclusive
C=CCn1cc(C(=O)N2CCc3ccccc3C2)c(=O)c2cc(S(=O)(=O)N(CC)CC)ccc21	DT40 TDP1 CPT inconclusive, TDP1 cell noCPT 18.4µM
O=C(Nc1ccc(C(=O)O)cc1)Nc1ccc([N+](=O)[O-])cc1	none
COc1cc(NC(=O)CSc2nc(-c3cccs3)cc(C(F)(F)F)n2)cc(OC)c1OC	DT40 TDP1 CPT 21µM, TDP1 cell noCPT inconclusive (no result: ASM inhibitor, IL1B secr inh)
Cc1ccc2nc3c(cc(C(=O)NCCc4ccccc4)c(=N)n3CCN3CCOCC3)c(=O)n2c1	DT40 TDP1 CPT inconclusive, TDP1 cell noCPT 26µM
CCN(C(=O)c1cc(S(=O)(=O)N2CCOCC2)cn1C)c1cccc(C)c1	none
COc1ccccc1CNC(=O)CSc1ncc(C(=O)Nc2ccccc2)c(=O)n1C	DT40 TDP1 CPT 16.4µM, TDP1 cell noCPT 14.6µM
CCN1CCN(c2c(S(=O)(=O)c3ccc(C)c(C)c3)cnc3cc(OC)c(OC)cc23)CC1	DT40 TDP1 CPT 15µM, TDP1 cell noCPT inconclusive (no result: ASM inhibitor, IL1B secr inh)
COc1ccc(-c2cn3nc(N4CCC(C(=O)NCc5ccc(F)cc5)CC4)sc3n2)cc1	TDP1 cell noCPT inconclusive (no result: ASM inhibitor, IL1B secr inh)
CCc1ccc(N(CC)C(=O)c2ccc3c(=O)n4c(nc3c2)CCCCC4)cc1	DT40 TDP1 CPT inconclusive, TDP1 cell noCPT 16µM (no result: TGFb SMAD3 inh, ASM inhibitor, IL1B secr inh)
Cc1sc2c3ccsc3ccc2[n+]1C	DT40 TDP1 CPT 13µM, TDP1 cell noCPT 16µM, IL1B secr inh -100
COc1ccccc1C(=O)C1CCCN(C(=O)c2cnn(C(C)C)c2)C1 (configuration not stated)	none
CC(Sc1nc2ccccc2c(=O)n1CC1CCCO1)C(=O)N(C)c1ccccc1 (configuration not stated)	DT40 TDP1 CPT 21µM, TDP1 cell noCPT 5.8µM
COc1cc(CN(C)c2ncnc3sccc23)ccc1OC(F)F	DT40 TDP1 CPT 16.4µM, TDP1 cell noCPT 11.6µM
Cc1ccc2nc(-c3cccc(-c4cccc(Cl)c4)c3)c(NCc3ccccc3)n2c1	DT40 TDP1 CPT 9.2µM, TGFb SMAD3 inh inconclusive, TDP1 cell noCPT inconclusive
C=CCc1ccc(OCCCCNC(C)CC)c(OC)c1 (configuration not stated)	DT40 TDP1 CPT inconclusive, TDP1 cell noCPT 18µM
COc1ccc(C(=O)NCCc2cnc[nH]2)cc1OC	none
Cc1ccc(NC(=O)c2nc(S(=O)(=O)Cc3ccccc3F)ncc2Cl)cc1C	DT40 TDP1 CPT 0.891µM, TGFb SMAD3 inh inconclusive, TDP1 cell noCPT 2µM (no result: ASM inhibitor, IL1B secr inh)
CCOC(=O)[C@H]1[C@H]2COc3ccc(Cl)cc3[C@@H]2N2C(=O)CN(Cc3ccc(C)cc3)C(=O)[C@@]12C	DT40 TDP1 CPT 18.4µM, TDP1 cell noCPT 16.4µM, IL1B secr inh inconclusive
Cc1ccc(NC(=O)c2nc(S(=O)(=O)Cc3ccccc3F)ncc2Cl)cc1	DT40 TDP1 CPT 1.26µM, TGFb SMAD3 inh inconclusive, HepG2 tox 10µM, TDP1 cell noCPT 0.891µM (no result: ASM inhibitor, IL1B secr inh)
Cc1cccc(-c2c3c(nc4c2c(=O)n(C)c(=O)n4C)-c2ccccc2C3O)c1 (configuration not stated)	DT40 TDP1 CPT 5.8µM, TDP1 cell noCPT 4.6µM
COc1ccc(NC(=O)c2cc([N+](=O)[O-])ccc2N2CCCC2)cc1	none
O=C(CN1CCC(n2nnc3cc(C(F)(F)F)ccc32)CC1)N1CCc2ccccc21	DT40 TDP1 CPT 13µM, TDP1 cell noCPT 10µM
C=CC(=O)Nc1ccc(CN2C(=O)N(c3c(Cl)c(OC)cc(OC)c3Cl)Cc3cnc(NCCCCN(CC)CC)nc32)cc1	DT40 TDP1 CPT 12µM, TGFb SMAD3 inh inconclusive, TDP1 cell noCPT 13µM, IL1B secr inh -67
O=C(NCC(c1ccco1)N1CCN(c2ccccc2F)CC1)c1cccs1 (configuration not stated)	TDP1 cell noCPT inconclusive
CNc1ccc(/C=C2\C=Cc3ccccc32)cc1OC	TDP1 cell noCPT inconclusive (no result: ASM inhibitor, IL1B secr inh)
C[C@@H](C(=O)N1CCN(Cc2ccc3c(c2)OCO3)CC1)n1nnc2ccccc2c1=O	DT40 TDP1 CPT inconclusive, TDP1 cell noCPT inconclusive
CC1CCN(C(c2ccccc2)c2sc3nc(-c4ccco4)nn3c2O)CC1 (configuration not stated)	DT40 TDP1 CPT inconclusive, TDP1 cell noCPT inconclusive (no result: ASM inhibitor, IL1B secr inh)
CC(=O)c1sc(N)c(C(=O)OC(C)C)c1C	TGFb SMAD3 inh inconclusive
O=C(CCCN1C(=O)/C(=C\c2cccs2)SC1=S)Nc1ccccn1	DT40 TDP1 CPT inconclusive, TGFb SMAD3 inh inconclusive, TDP1 cell noCPT 16µM
Cc1ncc(C[n+]2ccc(C)c(C)c2)c(N)n1	none
C/C=C/c1ccc(OCCCNC(C)CC)c(OC)c1 (configuration not stated)	IL1B secr inh inconclusive
COC(=O)c1sc(-c2ccccc2)cc1NC(C)=O	none
CC(C)Cc1ccc(CN2C(C(C)C)C(=O)N(Cc3cn(CCC4OCCO4)nn3)CCS2(=O)=O)cc1 (configuration not stated)	DT40 TDP1 CPT inconclusive, TGFb SMAD3 inh inconclusive, TDP1 cell noCPT 18µM, IL1B secr inh -56 (no result: ASM inhibitor)
O=C(CSc1nnc2ccccn12)NNC(=O)c1ccc(F)cc1	TGFb SMAD3 inh inconclusive
CCN(CC)S(=O)(=O)c1ccc2c(c1)c(=O)c(C(=O)N1CCN(c3ccccn3)CC1)cn2C	none
COc1cccc(NC(=O)c2oc3ccccc3c2NC(=O)Cc2cccc(C)c2)c1	DT40 TDP1 CPT 23µM, TDP1 cell noCPT 18µM (no result: ASM inhibitor, IL1B secr inh)
Cc1cccc(NC(=O)N2CCC(C(=O)c3ccc(F)cc3)CC2)c1	DT40 TDP1 CPT inconclusive, TDP1 cell noCPT inconclusive
CCCn1c(COc2cccc(C)c2)nc2ccccc21	DT40 TDP1 CPT inconclusive, TDP1 cell noCPT 20.6µM (no result: ASM inhibitor, IL1B secr inh)
Cc1nn(-c2ccccn2)c2nc(-c3cccs3)cc(C(=O)NCc3ccco3)c12	DT40 TDP1 CPT 23.1µM, TGFb SMAD3 inh inconclusive, TDP1 cell noCPT 23.1µM
CC1CCN(S(=O)(=O)c2cccc(-c3cn4cc(Cl)ccc4n3)c2)CC1	DT40 TDP1 CPT inconclusive, TDP1 cell noCPT 23µM
CCNC(=O)C1CCN(Cc2cc3ccccc3n2Cc2ccc(C)cc2)CC1	DT40 TDP1 CPT 23µM, TDP1 cell noCPT 21µM (no result: ASM inhibitor, IL1B secr inh)
O=C(Cn1nnc2ccccc2c1=O)NC1CCCCC1	none
Cc1ccc(NC(=O)CSCC(=O)Nc2ccccc2N2CCCCC2)cc1	DT40 TDP1 CPT inconclusive, TGFb SMAD3 inh inconclusive, TDP1 cell noCPT inconclusive, IL1B secr inh -63

Screening results as filed in PubChem BioAssay.
